Test results reported in PubChem BioAssay (NCATS).
Records with an inconclusive call do not appear. Active and inactive are the calls of the source. Calls come from the whole dose curve; as a rule, active = well fitted cell-killing curve with a large enough effect; inconclusive = small, poorly fitted or top-dose-only effect, or effect the other way; inactive = no such curve, though single readings can be large or run the other way.

Assay: Quantitative High-Throughput drug screen in 47 multiple myeloma cell lines against the NCATS MIPE library collection: OCIMY7_PLB cell viability assay (AID 1918987)
Conditions: OCI-MY7 myeloma viability, CellTiter-Glo ATP, 48 h; series mostly up to 45.8 µM; viability (% of DMSO): at the top concentration
Procedure, shortened: (§1)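 MIPE 4.0 approved/investigational drugs; 500 cells/well; 48 h 37 °C humidified 5% CO2; CTG luminescence readout; DMSO = 100%, media = 0% viability.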
Note: nearly all actives have a fitted effect of over 65% in size.
Potency is the fitted concentration of half-maximal effect.

| SMILES | viability (% of DMSO) | Potency |
| --- | --- | --- |
| CCOC(=O)c1cncn1[C@H](C)c1ccccc1 | 126% (inactive) |  |
| N#C[C@H](O[C@@H]1O[C@H](CO[C@@H]2O[C@H](CO)[C@H](O)[C@H](O)[C@H]2O)[C@H](O)[C@H](O)[C@H]1O)c1ccccc1 |  | 10.5 µM (active) |
| O=c1[nH]c2ccccc2n1C1CCN(Cc2ccc(-c3[nH]c4cc5ncnc5cc4nc3-c3ccccc3)cc2)CC1 |  | 8.33 µM (active) |
| CC(=Cc1csc(C)n1)[C@@H]1C[C@H]2O[C@@H]2CCC[C@H](C)[C@@H](O)[C@@H](C)C(=O)C(C)(C)[C@@H](O)CC(=O)O1 | 31% (inactive) |  |
| C[C@@H]1CC[C@H]2[C@@H](C)C(=O)O[C@@H]3O[C@@]4(C)CC[C@H]1[C@]32OO4 |  | 1.87 µM (active) |
| Cc1[nH]nc2ccc(-c3cncc(OC[C@@H](N)Cc4c[nH]c5ccccc45)c3)cc12 |  | 0.0264 µM (active) |
| C[C@@H]1O[C@@H](O[C@@H]2C=C3CC[C@@H]4[C@@H](CC[C@]5(C)[C@H](c6ccc(=O)oc6)CC[C@@]45O)[C@@]3(C)CC2)[C@H](O)[C@H](O)[C@H]1O |  | 0.0132 µM (active) |
| CC[C@@]1(O)C(=O)OCc2c1cc1n(c2=O)Cc2cc3ccccc3nc2-1 |  | 0.001 µM (active) |
| NC1=NC(=O)N2CC12 (centres undefined) |  | 20.9 µM (active) |
| C[C@]12Cc3cn[nH]c3C[C@@H]1CC[C@@H]1[C@H]2CC[C@@]2(C)[C@H]1CC[C@]2(C)O | 182% (inactive) |  |
| CC1=C(O)C(=O)C=C2C1=CC=C1[C@@]2(C)CC[C@@]2(C)[C@@H]3C[C@](C)(C(=O)O)CC[C@]3(C)CC[C@]12C |  | 0.296 µM (active) |
| CC=C(C)C(=O)O[C@H]1C(C)=C2[C@@H]3OC(=O)[C@@](C)(O)[C@@]3(O)[C@@H](OC(=O)CCC)C[C@](C)(OC(C)=O)[C@@H]2[C@@H]1OC(=O)CCCCCCC |  | 0.264 µM (active) |
| COCC1(CO)C(=O)C2CCN1CC2 (centres undefined) |  | 0.469 µM (active) |
| CN1CCN(c2ccc([N+](=O)[O-])c3no[n+]([O-])c23)CC1 |  | 4.18 µM (active) |
| COc1cc([C@@H]2c3cc4c(cc3[C@@H](O)C3COC(=O)C32)OCO4)cc(OC)c1O (some centres undefined) |  | 0.0526 µM (active) |
| CCOP(=O)(OCC)C(C)NC(=O)N(CCCl)N=O (centres undefined) | 128% (inactive) |  |
| CCC(=O)OC1CCC2C3CCC4=CC(=O)CC[C@@]4(C)C3CC[C@]12C (some centres undefined) |  | 16.6 µM (active) |
| CCc1c(C(=O)C(N)=O)c2c(OCC(=O)O)cccc2n1Cc1ccccc1 | 168% (inactive) |  |
| CCN1CCN(C(=O)Cc2ccc(Nc3ncc(F)c(Nc4ccc(C(=O)Nc5ccccc5Cl)cc4)n3)cc2)CC1 |  | 0.526 µM (active) |

Assay: Quantitative High-Throughput drug screen in 47 multiple myeloma cell lines against the NCATS MIPE library collection: OCIMY5_PLB cell viability assay (AID 1918988);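 for viability, % of control: 100% = DMSO-treated wells and 0% = wells with media alone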
Conditions: OCI-MY5 myeloma viability, ATP luminescence, 48 h; series mostly up to 45.8 µM; viability, % of control: at the top concentration
Procedure, shortened: as §1

| SMILES | viability, % of control | Potency |
| --- | --- | --- |
| CCCC[N+]1(C)[C@H]2CC(OC(=O)[C@H](CO)c3ccccc3)C[C@H]1[C@H]1O[C@H]12 (some centres undefined) | 179% (inactive) |  |
| CCOC(=O)c1cncn1[C@H](C)c1ccccc1 | 157% (inactive) |  |
| N#C[C@H](O[C@@H]1O[C@H](CO[C@@H]2O[C@H](CO)[C@H](O)[C@H](O)[C@H]2O)[C@H](O)[C@H](O)[C@H]1O)c1ccccc1 |  | 20.9 µM (active) |
| O=c1[nH]c2ccccc2n1C1CCN(Cc2ccc(-c3[nH]c4cc5ncnc5cc4nc3-c3ccccc3)cc2)CC1 |  | 16.6 µM (active) |
| CN[C@@H]1Cc2cccc3[nH]c(=O)n(c23)C1 |  | 20.9 µM (active) |
| CC(=Cc1csc(C)n1)[C@@H]1C[C@H]2O[C@@H]2CCC[C@H](C)[C@@H](O)[C@@H](C)C(=O)C(C)(C)[C@@H](O)CC(=O)O1 | 48.5% (inactive) |  |
| Cc1[nH]nc2ccc(-c3cncc(OC[C@@H](N)Cc4c[nH]c5ccccc45)c3)cc12 |  | 0.833 µM (active) |
| O=C(Oc1ccc([N+](=O)[O-])cc1)N1CCN(Cc2cccc(Oc3ccccc3)c2)CC1 | 126% (inactive) |  |
| C[C@@H]1O[C@@H](O[C@@H]2C=C3CC[C@@H]4[C@@H](CC[C@]5(C)[C@H](c6ccc(=O)oc6)CC[C@@]45O)[C@@]3(C)CC2)[C@H](O)[C@H](O)[C@H]1O |  | 0.0132 µM (active) |
| CC[C@@]1(O)C(=O)OCc2c1cc1n(c2=O)Cc2cc3ccccc3nc2-1 |  | 0.166 µM (active) |
| C[C@]12Cc3cn[nH]c3C[C@@H]1CC[C@@H]1[C@H]2CC[C@@]2(C)[C@H]1CC[C@]2(C)O |  | 13.2 µM (active) |
| CC1=C(O)C(=O)C=C2C1=CC=C1[C@@]2(C)CC[C@@]2(C)[C@@H]3C[C@](C)(C(=O)O)CC[C@]3(C)CC[C@]12C |  | 0.296 µM (active) |
| CC=C(C)C(=O)O[C@H]1C(C)=C2[C@@H]3OC(=O)[C@@](C)(O)[C@@]3(O)[C@@H](OC(=O)CCC)C[C@](C)(OC(C)=O)[C@@H]2[C@@H]1OC(=O)CCCCCCC |  | 0.0105 µM (active) |
| COCC1(CO)C(=O)C2CCN1CC2 (centres undefined) |  | 2.64 µM (active) |
| CN1CCN(c2ccc([N+](=O)[O-])c3no[n+]([O-])c23)CC1 |  | 16.6 µM (active) |
| C[C@]12CCC(=O)C(O)=C1CC[C@@H]1[C@H]3CCC(=O)[C@@]3(C)CC[C@@H]12 |  | 18.7 µM (active) |
| COc1cc([C@@H]2c3cc4c(cc3[C@@H](O)C3COC(=O)C32)OCO4)cc(OC)c1O (some centres undefined) |  | 0.0105 µM (active) |
| COc1ccc2c(c1)[C@]13CCCCC1C(C2)N(C)CC3 (some centres undefined) | 126% (inactive) |  |
| CC(N[C@H]1C[C@H]1c1ccccc1)c1ccc2c(c1)OCCO2 (some centres undefined) |  | 2.96 µM (active) |
| C[C@]12COC(=O)C[C@@H]1CC[C@@H]1[C@H]2CC[C@@]2(C)[C@H]1CC[C@]2(C)O | 156% (inactive) |  |
| CSCC[C@@H](NC(=O)[C@@H](Cc1ccccc1)NC(=O)CNC(=O)CNC(=O)[C@@H](N)Cc1ccc(O)cc1)C(=O)O | 161% (inactive) |  |
| CCc1c(C(=O)C(N)=O)c2c(OCC(=O)O)cccc2n1Cc1ccccc1 | 168% (inactive) |  |
| CCN1CCN(C(=O)Cc2ccc(Nc3ncc(F)c(Nc4ccc(C(=O)Nc5ccccc5Cl)cc4)n3)cc2)CC1 |  | 2.64 µM (active) |
| O=C(O)CNC(=O)c1c(O)c2ccccc2n(Cc2ccccc2)c1=O | 153% (inactive) |  |
| COc1ccc2c(c1)CN(C)CC2c1ccc(Cl)c(Cl)c1 (centres undefined) |  | 11.8 µM (active) |
